Screening data as filed in PubChem BioAssay.
An excerpt weighted towards active compounds, which were near 12% of everything screened.
JMJD2A Tudor: qHTS Assay for Inhibitors of JMJD2A-Tudor Domain; Lysine-specific demethylase 4A (Homo sapiens), O75164; Potency, µM (series often up to 114 µM), without a hit: at the highest dose activity change, negative = inhibition, actives largely listed as inhibitors; AID 504339, 2011; AlphaScreen JMJD2A-Tudor / H3K4me3 peptide binding; 4.4% of 390,000 active; also: % is scaled to controls: 0 for no effect and ±100 for the full control effect; nearly all actives have a fitted effect of over 50% in size
G9a inh: qHTS Assay for Inhibitors of Histone Lysine Methyltransferase G9a; 8.8% of 350,000 active; AID 504332, 2011; G9a H3K9 monomethylation, AlphaScreen, 2 h; Histone-lysine N-methyltransferase EHMT2 (Homo sapiens), Q96KQ7; Potency, µM (titrated, usually from 102 µM), inactives show top-dose activity, negative = inhibition, hits mostly inhibitors; also: % is scaled to controls: 0 for no effect and ±100 for the full control effect; nearly all actives have a fitted effect of over 75% in size
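Methyltransferase reactions run at room temperature for 2 h (20 nM enzyme, 500 nM biotin-H3K9 peptide, 20 uM SAM) after a 15 min compound preincubation; product detected by AlphaScreen beads and anti-H3K9me1 antibody.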
Sfp inh: qHTS Assay for Inhibitors of Bacillus subtilis Sfp phosphopantetheinyl transferase (PPTase) | 3.5% of 310,000 active | 4'-phosphopantetheinyl transferase ffp (Bacillus subtilis), Q9F4F7 | Biochemical Sfp PPTase activity, qHTS | Potency, µM, inactives show largest response in the series, negative = inhibition, hits mostly inhibitors;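 also: the enzyme is Sfp with the accession as filed and its product quenches rhodamine fluorescence; 0% = enzyme reaction without inhibitor and -100% = no enzyme wells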
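Sfp 15 nM + cpd, 15 min RT; start w/ rhodamine-CoA 5 uM, BHQ-2-YbbR 12.5 uM (final); 50 mM Hepes pH 7.6, 10 mM MgCl2, 0.01% NP-40, 0.01% BSA; read 525/598 nm at 0 and 30 min.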
L3MBTL1 inh: qHTS Assay for the Inhibitors of L3MBTL1; Lethal(3)malignant brain tumor-like protein 1 (Homo sapiens), Q9Y468; AlphaScreen L3MBTL1–H3K9me1 peptide binding; Potency, µM (top dose mostly 57.1 µM), inactives show at the highest dose activity, negative = inhibition, actives largely listed as inhibitors; 0.66% of 230,000 active; AID 485360, 2010; also: % is scaled to controls: 0 for no effect and ±100 for the full control effect; nearly all actives have a fitted effect of over 60% in size
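Read-out is AlphaScreen signal from streptavidin donor and nickel chelate acceptor beads (10 ug/mL final each) bridging L3MBTL1 (50 nM) and biotinylated K9-monomethylated H3(1-15) peptide (75 nM), after 30 min compound exposure at room temperature.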
BAZ2B block: qHTS Assay for Inhibitors of BAZ2B; 4.4% of 360,000 active; AID 504333, 2011; AlphaScreen BAZ2B-H3K14Ac peptide displacement; Potency, µM (series often up to 114 µM), without a hit: at the highest dose activity change, negative = inhibition, usual class: inhibitors; also: % is scaled to controls: 0 for no effect and ±100 for the full control effect; nearly all actives have a fitted effect of over 60% in size
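BAZ2B 50 nM plus b-H3(5-23)K14Ac 50 nM, PBS pH 7.4/0.01% Tween-20, 30 min RT; compound added (max 110 uM), 30 min RT; streptavidin donor/Ni-chelate acceptor beads 10 ug/mL final, 20 min dark; AlphaScreen read.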
HP1b binding inh: HTS for Inhibitors of HP1-beta Chromodomain Interactions with Methylated Histone Tails. Potency, µM (titrated, usually from 114 µM), inactives show top-dose activity change, negative = inhibition, usual class: inhibitors. Chromobox protein homolog 1 (Homo sapiens), P83916. 0.56% of 390,000 active. AlphaScreen HP1-beta / biotin-H3K9me3 peptide binding; also: nearly all actives have a fitted effect of over 70% in size
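AlphaScreen: HP1-beta (50 nM) preformed 30 min with biotin-H3(1-18)K9me3 peptide (50 nM) in PBS pH 7.4, 0.01% Tween-20. Compound added for 30 min at RT, then streptavidin donor/nickel chelate acceptor beads (10 ug/mL) for 30 min.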
Active calls of the source: *; ? = inconclusive; nt = no result shown; [ ] = another dose, or the depositor's remark. Calls follow the shape of the dose curve; as a rule, active = well fitted curve in the direction sought with a large enough effect; inconclusive = small, poorly fitted or top-dose-only effect, or another doubt; inactive = no such curve, though single readings can be large; an effect the other way counts as inactive or inconclusive. Potency is read from the fitted curve at half-maximal effect.

SMILES	JMJD2A Tudor	G9a inh	Sfp inh	L3MBTL1 inh	BAZ2B block	HP1b binding inh
Cc1ccccc1CNC(=O)c1ccc(NC(=O)c2nsc3ccccc23)cc1	-6%	1%[59 µM]	nt	nt	2%	26%[57 µM]
COC(=O)c1cc(C(=O)c2cc(F)ccc2O)cn2c(=O)c3c(C)c(C)sc3nc12	40µM*	?	-11%	2%	-29%	-19%
CN(C)c1ccc(NS(=O)(=O)c2ccc(-c3csnn3)cc2)cc1	50µM*	40µM*	9%	-25%	56µM*	?
CCOC(=O)CN1CC23C=CC(O2)C(C(=O)NCc2ccc(C)cc2)C3C1=O (stereo not drawn)	2%	35µM*	22%	-1%	-18%	33%
COCCNC(=O)CSc1nc(-c2ccc(F)cc2)[nH]c1-c1ccc(Cl)cc1	-30%	-23%[59 µM]	nt	nt	?	-17%
Cc1cc(C)cc(N2C(=O)c3nccnc3C2=O)c1	1%	-2%	9%	5%	1%	23%
Cc1nc(C(=O)N2CCc3c([nH]c4ccccc34)C2c2ccccn2)cs1 (stereo not drawn)	-29%	-10%	18%	-5%	-23%	-17%
CC1(C)CC(=O)C(C=NCCN2CCN(C(=S)Nc3ccc(F)cc3)CC2)=C(O)C1	-13%	56%[12.7 µM]	-2%	5%	3%	57%
CCOc1cc(C(=S)N2CCCC2)ccc1OCc1ccccc1	-20%	1%	15%	-10%	-30%	3%
N#Cc1ccccc1OCCCN1CCC(Cc2ccccc2)CC1	4.5µM*	32µM*	-7%	nt	?	?
COc1cccc(CNC(=O)CSC2=Nc3ccccc3N=C(c3ccc(F)cc3)C2)c1	-14%	0%[59 µM]	nt	nt	-8%	5%[57 µM]
COc1cccc(Nc2ncc3nc(CCc4ccccc4)c(=O)n(C4CC4)c3n2)c1	nt	0%[12.7 µM]	7%	nt	nt	nt
CN(C)C(=O)CSc1nnc(Cc2ccccc2)n1Cc1ccco1	-2%[57.1 µM]	?	-4%	11%[11.4 µM]	0%	50%
CN(C)c1cccc(C(=O)Nc2nnc(Cc3ccccc3)s2)c1	?	40µM*	-8%	nt	-31%	4%
Oc1ccc2ccccc2c1N=Nc1ccccn1	35µM*	3.2µM*	-15%	10µM*	4µM*	8.9µM*
CC1CCCN(CC(O)COC(c2ccccc2)c2ccccc2)C1 (stereo not drawn)	-1%	-6%	22%	-5%	-15%	39%
CC(=C/C(=O)O)/C=C/c1ccc(Cl)o1	-8%[11.4 µM]	11µM*	?	10µM*	50µM*	71µM*
CCOC(=O)N1CCN(C(=O)c2ccc3c(c2)N(Cc2ccccc2F)C(=O)c2ccccc2S3(=O)=O)CC1	-11%	-6%[59 µM]	nt	nt	-8%	13%
O=C(CN1CCCCC1)Nc1ccc(S(=O)(=O)N2CCCCCC2)cc1	-15%	?	15%	-2%	3%	19%
O=C(COC(=O)c1ccccn1)c1cccc(Br)c1	13µM*	nt	-5%	nt	18µM*	19%
CCCSc1nc2sc3c(c2c(=O)[nH]1)CCN(Cc1ccccc1)C3	-27%[11.4 µM]	10µM*	-9%	nt	-2%	10%
O=C(CCN1CCN(c2ccccn2)CC1)Nc1ccc(F)cc1	12%	11%	6%	6%	5%	23%
O=C(CNc1cc(S(=O)(=O)N2CCOCC2)ccc1NCC1CCCO1)Nc1ccc(C(F)(F)F)cc1 (stereo not drawn)	?	1%[12.7 µM]	nt	-4%	1%	-23%
COc1ccc(-c2cn3c(n2)sc2cc(C(=O)NC(C)C45CC6CC(CC(C6)C4)C5)ccc23)cc1 (stereo not drawn)	1%	1%[59 µM]	nt	nt	1%	34%
Cn1cc[nH]c1=S	?	45µM*	?	-7%	-23%	16%
SMILES	JMJD2A Tudor	G9a inh	Sfp inh	L3MBTL1 inh	BAZ2B block	HP1b binding inh
CCOC(=O)c1c(C)oc2nc(C)nc(NCc3cccc(OC)c3)c12	26%	0%[59 µM]	nt	nt	4%[57.1 µM]	71%
O=C(/C=C\Nc1cccc(F)c1)c1cccs1	-1%[11.4 µM]	-7%[59 µM]	-7%	-2%	16%	85%
CCCCC[C@]12Cc3cc(OC)c(OC)cc3C(O1)c1c(cc(C)n(-c3ccccc3)c1=O)O2	nt	8%[2.33 µM]	-11%	nt	11µM*	nt
Cc1cccc(NC(=O)CSc2nc3ccccc3nc2N2CCCCC2)c1C	6%	31%[59 µM]	nt	nt	7%	55%
O=C(O)c1ccc(N2C(=O)c3cccc4cccc(c34)C2=O)cc1	-12%	nt	7%	43%	21%	34%
CCCNC(=O)COC(=O)/C=C/c1ccc(C)o1	-15%	50µM*	7%	-5%	-16%	23%
CCN1CCN(C(c2ccc(OC)cc2)c2c(O)cc(C)n(Cc3ccco3)c2=O)CC1 (stereo not drawn)	79µM*	?	nt	nt	-17%	10%[57 µM]
CCSc1oc(-c2ccc(F)cc2)nc1S(=O)(=O)c1ccc(C)cc1	8%	18µM*	nt	nt	3%	78%
S=c1[nH]nc(CCc2nc3ccccc3[nH]2)n1-c1ccccc1	-94%	?	?	10%	-11%	16%
CCC1C(=O)N(c2nc(C)cc(C)n2)N=C1C (stereo not drawn)	11µM*	20µM*	56µM*	nt	?	31%
CCc1ccc(CNC(=O)c2ccc(-n3c(C)cc4c3CCC(C)C4)cc2)cc1 (stereo not drawn)	-28%	-33%[59 µM]	nt	nt	-20%	0%
Cc1cc(C(F)(F)F)c(C#N)c(N2CCOCC2)n1	28µM*	12%	?	22%	9%	-8%
COC(=O)c1c(NC(=O)COc2cccc(C(F)(F)F)c2)sc2c1CCCC2	-5%	8.9µM*	nt	nt	1%	0%
CCOc1ccc2nc(SCC3CC3(Cl)Cl)[nH]c2c1 (stereo not drawn)	3%	45µM*	9%	-4%	-19%	31%
Cc1c(NC(=O)C(=O)/C=C(/O)c2ccccc2)c(=O)n(-c2ccccc2)n1C	20µM*	8.9µM*	-6%	9%	50µM*	14%
